Screening data (PubChem BioAssay)
In the library only some 4.2% were active in any assay of this set; here they are far more common.
CCHFV vOTU inh: CCHFV vOTU protease inhibition; inhibition, % at 11.5 µM; hit rate 0.55% among 370,000; Pep-AMC fluorescence; note: 0% = vehicle wells with enzyme and 100% = no enzyme wells
GDH-TPI counter: GDH-TPI coupled enzyme inhibition counter-screen; hit rate 1.2% among 360,000; GDH-TPI coupled enzyme counterscreen, NADH absorbance; inhibition, % at 4.8 µM;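 note: 0% = DMSO wells and 100% = wells lacking the enzyme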
Mtb bLac sens: beta-lactam sensitization of Mtb H37Rv; M. tuberculosis H37Rv growth with meropenem, percent inhibition; inhibition, % at 25 µM; hit rate 0.27% among 330,000; AID 434955; call rule not given here;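 note: growth measured after seven days incubation then overnight dye step; 0% = bacteria only wells and 100% = bacteria with antibiotic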
Mtb FBA inh: inhibitors of M. tuberculosis fructose-bisphosphate aldolase; purified M. tuberculosis FBA, fluorescence read-out; hit rate 2.3% among 360,000; AID 588726; inhibition, % at 1 µM; in the data active = inhibition above about 27%;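 note: 0% = vehicle and 100% = reference inhibitor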
RecA splice inh: blocks M. tuberculosis RecA intein splicing | AID 2221 | P9WHJ3 | inhibition, % (concentration not given with the values) | hit rate 0.75% among 290,000 | cell-free RecA intein splicing, fluorescence; in the data active = inhibition above about 30%; inconclusive = no clear call, values can overlap the other calls;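 note: 0% = vehicle wells and 100% = reference inhibitor control wells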
Target sequence (P9WHJ3 whole entry, looked up, canonical isoform): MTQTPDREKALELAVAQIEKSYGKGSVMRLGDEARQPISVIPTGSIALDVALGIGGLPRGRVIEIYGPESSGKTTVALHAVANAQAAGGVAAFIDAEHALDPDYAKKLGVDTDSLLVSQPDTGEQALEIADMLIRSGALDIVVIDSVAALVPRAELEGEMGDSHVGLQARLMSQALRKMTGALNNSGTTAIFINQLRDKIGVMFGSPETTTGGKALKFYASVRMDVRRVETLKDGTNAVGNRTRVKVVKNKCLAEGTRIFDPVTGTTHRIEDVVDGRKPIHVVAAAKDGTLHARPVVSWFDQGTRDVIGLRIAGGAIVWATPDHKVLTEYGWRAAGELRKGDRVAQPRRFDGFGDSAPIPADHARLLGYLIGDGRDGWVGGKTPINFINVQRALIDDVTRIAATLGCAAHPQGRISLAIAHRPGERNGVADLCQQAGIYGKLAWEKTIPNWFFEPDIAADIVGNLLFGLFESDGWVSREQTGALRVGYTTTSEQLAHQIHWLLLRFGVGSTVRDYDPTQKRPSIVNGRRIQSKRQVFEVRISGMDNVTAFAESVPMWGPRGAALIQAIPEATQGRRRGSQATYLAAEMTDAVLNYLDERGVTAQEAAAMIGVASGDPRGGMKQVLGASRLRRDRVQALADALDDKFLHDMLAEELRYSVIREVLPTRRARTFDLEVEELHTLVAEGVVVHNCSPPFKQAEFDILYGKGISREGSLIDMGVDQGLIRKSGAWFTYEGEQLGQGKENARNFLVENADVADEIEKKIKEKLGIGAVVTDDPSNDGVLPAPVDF
Numbers without * were called inactive; u = inconclusive; x = no result shown; + = active, no number. Cut-off read from the data, not from the text of the source, unless noted: active = inhibition above about 30%; inactive = the rest.

SMILES	CCHFV vOTU inh	GDH-TPI counter	Mtb bLac sens	Mtb FBA inh	RecA splice inh
COc1cc(OC)c(OC)cc1/C=N/NC(=O)c1ccc(=O)n(C)c1	29	54*	2	-1	-3
COc1cc2c(cc1OC)CN(CC(=O)Nc1ccccc1SC)CC2	7	-1	-4	1	5
CCOCC(=O)NC(=O)N1C[C@H]2CON(C)[C@H]2C[C@H]1c1ccc(OC)cc1	7	x	x	x	x
CN(C)c1ccc(C(=O)Nc2cccc(S(=O)(=O)NC3=NCCCCC3)c2)cc1	14	31*	-4	-1	x
Oc1[nH]c2ccccc2c1/C=N/c1nccs1	18	31*	8	-2	-8
Cn1nnnc1Sc1ncnc2scc(-c3ccc(F)cc3)c12	9	6	79	2	32*
O=C(CCc1ccccc1)N[C@H]1[C@H](OC(=O)c2cccnc2)CCC[C@@]12C(=O)N(Cc1ccccc1)c1ccccc12	1	x	x	x	x
CN(C)C=NC(=O)/C(C#N)=C1\CCc2ccccc2N1	11	56*	-6	1	0
COC(=O)C[C@@H]1CC[C@H]2[C@H](COc3ccc(NC(=O)C4CCC4)cc3C(=O)N2C)O1	-2	x	x	x	x
Cc1nn(C)cc1/C=C1\SC(=S)NC1=O	8	12	7	0	-1
Fc1cnc(N2CCOCC2)nc1N1CCc2ccccc21	15	29	50	-2	7
Cc1cc(=O)oc2cc(OCC(O)CN3CCc4ccccc4C3)ccc12 (stereo not given)	-11	14	-5	50*	1
O=C(COc1ccccc1/C=C\c1nc(O)c([N+](=O)[O-])c(=O)[nH]1)Nc1ccccc1	5	21	x	0	x
CCn1c(C)csc1=NC(=O)c1ccccc1	16	34*	12	-8	2
CC1CCCCN1Cc1ccc(-c2nnn(CC(=O)NC3CCCCC3)n2)cc1 (stereo not given)	0	62*	0	-10	0
O=C(Nc1nnc(Cc2ccccc2)s1)c1ccco1	14	26	6	-2	0
O=C(NCCc1cn2ccsc2n1)C1CCCCC1	0	6	-2	-2	2
Cc1ccc(SCC(=O)Nc2ccc(-c3nnc(-c4ccco4)o3)cc2)cc1	-10	31*	-11	1	-3
O=C(NCCO)c1ccc2c3n(nc2c1)-c1ccc(Cl)cc1CO3	-10	8	0	6	-9
CCCCN1CN2Cc3ccc(C)cc3C2CS1(=O)=O (stereo not given)	-1	x	x	x	x
CN(C)c1oc(-c2ccccc2)nc1C#N	-177	18	-3	+	-2
Nc1ccc2oc(-c3ccc4nc[nH]c4c3)nc2c1	-8	31*	-4	6	-2
O=C(NCc1ccco1)c1ccc(=O)oc1	27	50*	-16	-1	0
FC(F)(F)c1cc(-c2cccs2)nc2ncnn12	-228	11	-4	+	-5
CC(=O)Nc1cccc(NC(=O)/C=C/c2ccc(S(=O)(=O)N3CCOCC3)cc2)c1	12	25	-6	1	x
SMILES	CCHFV vOTU inh	GDH-TPI counter	Mtb bLac sens	Mtb FBA inh	RecA splice inh
O=C(CC(=O)c1ccccc1)Nc1cc([N+](=O)[O-])ccc1Cl	-7	31*	0	0	2
O=C(O)c1ccccc1N/N=C/C1=C(N2CCOCC2)C(=C\c2ccccc2)/CC1	-10	11	46	7	6
COc1ccccc1-c1cc(C(F)(F)F)c(C#N)c(=O)[nH]1	-100	10	-9	+	-9
CCCCCCCCN1C(=O)[C@@H](CC(=O)NCC23CC4CC(CC(C4)C2)C3)C[C@@]2(C(=O)OC)C1=C[C@H](COCc1ccccc1)O[C@@H]2C	19	x	x	x	x
O=S1(=O)CC/C(=N/Nc2ccccn2)c2cc(F)ccc21	-1	33*	-8	1	-4
COc1ccc(-c2ccc3c(n2)CCCN3S(=O)(=O)c2ccc(C(F)(F)F)cc2)cc1	13	x	x	x	x
CNC(=S)N1N=C(c2ccc(Br)cc2)CC1c1ccc(Br)cc1 (stereo not given)	7	24	-1	2	16
COc1ccc(-c2nnc(SCC(=O)N/N=C(\C)c3ccc(-c4ccccc4)cc3)n2-c2ccc(C)cc2)cc1	15	x	x	x	x
O=c1c(-c2nc3ccccc3s2)cccn1Cc1ccccc1	-118	21	3	194*	-42
O=C(N/N=C/c1c[nH]c2ccccc12)c1cc(-c2ccccc2)n[nH]1	1	37*	54	-6	1
COC(=O)CNC(=O)c1cc(OC)cc(OC)c1	10	-1	5	2	2
CC(C)C[C@@H]1COc2cccc(N3CCCC3)c2S(=O)(=O)N1C	3	x	x	x	x
CN(Cc1ccco1)S(=O)(=O)c1ccc2c(c1)CCN2C(=O)CC(C)(C)C	6	x	x	x	x
CN(C)c1ccc(/C=C/c2nnnn2-c2ccccc2)cc1	-8	41*	-5	-1	-135
Fc1ccc(-c2nc3c(Cl)cc(C(F)(F)F)cn3c2Cc2cccc(F)c2)cc1	-3	x	x	0	x
CCN(CC)c1ccc(/C=N/NC(=O)c2ccco2)c(O)c1	2	41*	11	4	-95
CN(C)C(=O)Oc1ccc(-c2cn3cc(Cl)ccc3n2)cc1	-1	16	7	13	0
CCN(CC)c1ccc(C2C(C(=O)OC)=C(C)NC(C)=C2C(=O)OC)cc1	30*	21	0	0	-2
CCOC(=O)[C@@]12CCC3=C1N(CCC3)C(=O)[C@H](CC(=O)NCc1cccc(C(F)(F)F)c1)C2	10	x	x	x	x
CCn1c(SCC(=O)Nc2ccc(-c3nc4ccc(C)cc4s3)cc2)nnc1-c1ccccc1	x	x	-1	x	-1
Cc1[nH]c2ccccc2c1/C=N/NC(=O)c1cc(C(C)C)[nH]n1	-1	47*	-1	2	4
N#Cc1nc(-c2cccs2)oc1NCc1ccccc1	-195	22	56	+	3
CCCCCCCCN1C(=O)[C@H](CC(=O)NCCCOC)C[C@@]2(C(=O)OCC)CCCC=C12	27	x	x	x	x
NC(=O)c1ccc(N=C2C(=O)Nc3ccc([N+](=O)[O-])cc32)cc1	116*	8	3	-3	15
Cc1sc2nc(CSc3nnc(Cc4cccs4)n3C3CCCCC3)[nH]c(=O)c2c1C	12	14	-2	2	-6
SMILES	CCHFV vOTU inh	GDH-TPI counter	Mtb bLac sens	Mtb FBA inh	RecA splice inh
O=c1cc(-c2ccccc2)nc2c(-c3ccccc3)c(C(F)(F)F)[nH]n12	-62	10	-9	+	-2
C[C@H]1COc2cc(N3CCCC3)ccc2S(=O)(=O)N1C	3	x	x	x	x
NC(=S)N/N=C/c1cccc(/C=N/NC(N)=S)c1	1	37*	x	-1	-2
CN1C[C@H](CO)C=C2c3cccc4[nH]cc(c34)C[C@H]21	-82	9	-10	172*	8
Cc1noc(/C=C/N(C)C)c1S(=O)(=O)N1CCCC(C(=O)NCCC2=CCCCC2)C1 (stereo not given)	22	46*	-3	-1	5
CCCN1CCN(CCCNC(=O)c2cc3c(s2)-c2c(C)cccc2OC3)CC1	-396	21	3	+	-40
Fc1ccc(NC(=S)Nc2cccc3ccccc23)cc1	-5	5	3	19	-3
COc1ccc(Cn2c(=N)c(C(=O)NC3CCCCC3)cc3c(=O)n4ccccc4nc32)cc1	11	6	69	1	0
